# IEC-6 cytotox: kills IEC-6 intestinal cells in KLF5 counter-screen; IEC-6 cytotoxicity, luminescence viability; inhibition, % at 5 µM; 0.78% of 290,000 active; in the data active means inhibition above about 22%
# Ba/F3 V617F tox: loss of viability in JAK2V617F-driven Ba/F3 cells; 1.1% of 220,000 active; Ba/F3 EpoR-JAK2V617F viability, ATP luminescence; inhibition, % at 5.6 µM; AID 1446;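 active means inhibition above the campaign mean plus 3 SD over all tested compounds, cut at about 24% in these data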;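 further: cytokine-independent growth of Ba/F3 cells driven by EpoR plus mutant JAK2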
# BaF3 tox: parental Ba/F3 viability inhibition as JAK2V617F counter-screen. inhibition, % at 5.6 µM. CellTiter-Glo ATP luminescence. 1.1% of 220,000 active;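 active means inhibition above a per-campaign cutoff, the mean inhibition of all tested compounds plus 3 SD, cut at about 27% in these data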
# KLF5 inhibitor: inhibitors of KLF5 expression | DLD-1 KLF5 promoter-luciferase reporter, luminescence | inhibition, % at 5 µM | 0.23% of 290,000 active | AID 1700;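 active means inhibition above a per-plate limit of that plate's mean compound inhibition plus 3 SD, cut at about 60% in these data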;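 further: higher means less KLF5 promoter-driven luciferase light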
# APP 5UTR inh: APP translation inhibition; inhibition, % at 2 µM; AID 1285; 0.82% of 190,000 active; SH-SY5Y APP 5'UTR-luciferase reporter, luminescence;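 active means inhibition above a set limit, derived from the sample mean plus 3 SD, cut at about 45% in these data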
# Hits are given with their value; n = inactive; x = no result shown. A selection: hits, their analogues and other compounds. The true share with any hit is near 1.9%.
SMILES,IEC-6 cytotox,Ba/F3 V617F tox,BaF3 tox,KLF5 inhibitor,APP 5UTR inh
CCOc1cc(N2CCOCC2)c(OCC)cc1NS(=O)(=O)c1cc(NC(C)=O)ccc1OC,n,x,x,n,x
N#C/C(=C\c1ccc([N+](=O)[O-])o1)c1nc2ccccc2[nH]1,n,n,n,n,96.7
COc1ccc2oc(=O)c(-c3csc(Nc4ccc(O)cc4)n3)cc2c1,n,60,28,n,n
CC(=O)NC(CC(=O)OCc1ccc([N+](=O)[O-])cc1)c1ccccc1 (stereo not given),n,x,x,n,x
COCCn1c(C)cc(/C=C2/NC(=O)N(c3cccc(Cl)c3)C2=O)c1C,n,n,n,n,n
CCn1c2ccccc2c2cc(NC(=O)c3cc(OC)cc(OC)c3)ccc21,n,n,n,n,95
CC(=O)NCc1ccc(S(=O)(=O)N2CCCN(C)CC2)cc1,n,x,x,n,x
C/C(=N\NC(=S)NCc1ccccc1)c1ccco1,n,n,67,n,n
COc1ccc(C(=O)COC(=O)c2ccc(N(C)C)cc2)cc1,n,n,n,n,n
COc1ccc(-c2cnnc(N/N=C/c3ccc(O)cc3)n2)cc1,n,n,n,n,n
O=C(Nc1cccnc1Cl)c1cc(-c2cccc(O)c2)on1,n,x,x,n,x
O=C(c1ccc(Cl)cc1)C(CN1CCCC1)c1ccccc1 (stereo not given),n,x,x,n,x
CN(C)c1cc[n+](CC(=O)N2CCCc3ccccc32)cc1,n,52,63,n,n
COc1ccc(-n2ccnc(SCC(=O)NCc3ccccc3Cl)c2=O)cc1,n,x,x,n,x
NSc1nc(N)c2nc(-c3ccccc3)c(-c3ccccc3)nc2n1,n,n,n,n,n
CCn1c(C)cc(/C=C2/NC(=O)N(c3ccccc3)C2=O)c1C,n,40,n,n,n
Nc1ncnc2c1ncn2C1OC(CO)C(O)C1O (stereo not given),n,n,n,n,n
CCc1ccc(/C=N/NC(=O)c2cc(C3CC3)nc3ccc(Br)cc23)s1,n,n,n,n,72
O=C(O)CSc1ncnc2sc3c(c12)CCC3,n,n,n,n,n
COCCCN=C1NN=C(c2cc(C)n(-c3ccccc3)c2C)CS1,n,n,n,n,n
COc1cccc(/C=C/c2n[nH]c(=O)c(C#N)c2C)c1,n,x,x,n,x
CCOc1ccc(N2C(N)=NC(N)=NC2(C)C)cc1,n,94,98,n,n
O=C(/C=C/c1ccoc1)c1ccccc1O,n,n,n,n,n
COc1cccc2nc3cc(C)c(C)cc3nc12,n,29.2,29.0,n,x
O=C(CC1C(=O)NCCN1Cc1cccc(F)c1)NCCCCCN1CCOCC1 (stereo not given),n,x,x,n,x
SMILES,IEC-6 cytotox,Ba/F3 V617F tox,BaF3 tox,KLF5 inhibitor,APP 5UTR inh
N#CCCN1CCN(C(=S)c2ccc(-c3ccc(Cl)cc3)o2)CC1,n,n,93.1,n,n
COc1ccc(C(=O)C[n+]2ccc(N(C)C)cc2)cc1,n,67,59,n,x
C1=C2C[N+]3(CCCC3)CC2Cc2ccc3ccccc3c21 (stereo not given),n,64,55,n,n
CC(Sc1ncc(C(F)(F)F)cc1Cl)C(=O)NCC1CCCO1 (stereo not given),n,n,n,n,n
CC(CCCC(C)(C)O)NC(=O)c1cc(COc2ccc3ncccc3c2)on1 (stereo not given),n,n,44,n,n
CCCC(=O)NC(c1cccs1)c1cc([N+](=O)[O-])c2cccnc2c1O (stereo not given),n,n,n,n,n
Fc1ccc(-c2nc3ccccc3[nH]2)cc1,n,n,63,n,n
O=C(Nc1cc(S(=O)(=O)N2CCOCC2)ccc1-n1cncn1)c1ccc(Cl)cc1,n,n,n,n,x
CCCOc1ccc(OCCSc2nnc(N)s2)cc1,n,23.5,40.4,n,n
COc1ccc(NC(=S)N(C)CC2COc3ccccc3O2)cc1 (stereo not given),n,n,n,n,n
O=C(c1ccc(Br)cc1)c1cc([N+](=O)[O-])ccc1N1CCOCC1,n,80,83,n,88
O=C(O)CCn1c(SCCOc2ccccc2F)nc2ccccc21,n,x,x,n,x
Fc1ccc(NC(=S)NCCc2ccccc2)c(F)c1F,n,42,54,n,n
CCN(CC)S(=O)(=O)c1ccc(Cl)c(C(=O)OCC(=O)c2c(N)n(C)c(=O)n(C)c2=O)c1,n,n,n,n,x
COc1ccc(C(=O)C(CN2CCCC2)c2ccccc2)cc1 (stereo not given),n,79.7,28.7,n,86.0

# Source: PubChem (several laboratories)
